Screening results: PubChem BioAssay, National Center for Advancing Translational Sciences (NCATS)
The full list was thinned out, with hits kept by preference.
Pf Dd2 inh = blocks in vitro growth of P. falciparum Dd2 | AID 1347417 | P. falciparum Dd2 growth, SYBR Green, 72 h | Potency, µM (titrated, usually from 28.9 µM), without a hit: top-dose activity, negative = inhibition, usual class: inhibitors | hit rate 4.3% among 120,000; active = well fitted inhibition curve with a large enough effect;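 note: plate controls were DMSO vehicle for no effect and reference drug for full effect; nearly all actives have a fitted effect of over 65% in size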
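Readout: SYBR Green fluorescence, 485 nm excitation, 535 nm emission, after ~16 h lysis at 37C. Before that, Dd2-infected red cells (2.5% hematocrit) grew 72 h with compound, 29 uM top final concentration.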
Numbers without * were called inactive; i = inactive; [ ] = another dose, or the depositor's remark. Potency is the fitted concentration of half-maximal effect.

SMILES	Pf Dd2 inh
Cc1ccc(-n2c(=O)c3cccnc3n2CC(=O)Nc2cc(Cl)ccc2C)cc1	9.1%
O=[N+]([O-])c1cc(-c2nc(-c3ccco3)no2)ccc1NCc1ccccc1	-8.0%
O=C(Cc1ccc(Cl)cc1)Nc1ccc2oc(-c3ccccc3F)nc2c1	i
Cc1ccccc1Nc1sc(C(=O)c2ccccc2)c(N)c1S(C)(=O)=O	i[5.79 µM]
COc1cncc(Nc2ncc(-c3cccc(F)c3)c3c2OCC3)c1	11.2µM*
Cc1nn(-c2ccc(F)cc2)c(Oc2cccc(F)c2)c1CCC(=O)N1CCSCC1	7.94µM*
CCOC(=O)C1=CN(CC(=O)Nc2ccc(OCC)cc2)S(=O)(=O)N=C1C	i
CCc1nc2ccc(C(=O)N3CCN(c4ccccc4)CC3)cc2nc1CC	6.31µM*
COC1CCC12CCN(Cc1cccnc1)CC2 (centres undefined)	i
CCOc1ccc(C(=O)c2cn(Cc3ccc(OC)cc3)c3cc(OC)c(OC)cc3c2=O)cc1	10µM*
O=C(Cc1ccccc1F)N1CCC(c2nc3c(nnn3Cc3ccc(F)cc3)c(=O)[nH]2)CC1	-17.5%
CC(C)(C)OC(=O)N1CCC(c2c(C(=O)NCc3cccs3)cnn2-c2ccc(F)cc2F)CC1	3.98µM*
CCOC(=O)C1CCCN(C(=O)c2cc3c(Cl)nc4ccccc4c3s2)C1 (centres undefined)	-16.0%
O=C(c1nc(-c2ccc(Cl)cc2Cl)c2ccccn12)N1CCCC1	-15.1%
O=C(NCCN1CCOCC1)C1CCCN(C2CCN(Cc3ccncc3)CC2)C1 (centres undefined)	-15.2%
COC(=O)[C@H](NC(=O)C1=C[C@@H](NC(=O)c2ccc(F)c(Cl)c2)[C@@H](O)[C@H](O)C1)C(C)C	-18.0%
CCOc1ccccc1NC(=O)Cn1nc2n(c1=O)CCCC2	i
COc1cccc(N2C(=O)NC(=NC3CCCCC3)C23CCN([S+](=O)([O-])c2cccs2)C3)c1 (centres undefined)	-9.7%
Cc1nc2c(c(-c3ccc(O)cc3)n1)CN(Cc1ccc(OC(F)(F)F)cc1)CC2	-1.2%
CCOCCCn1c(=N)c(S(=O)(=O)c2ccc(C)cc2)cc2c(=O)n3cccc(C)c3nc21	-6.0%
CC(C)CCN1CCC(Oc2ccc(C(N)=O)cn2)CC1	i
CN1C[C@H](NCc2cnn(C)c2)CCC[C@@H](C(=O)NCc2cc(F)cc(F)c2)CC1=O	16.4%[44.1 µM]
COc1ccc(-c2cnc(NC(=O)Cc3ccccc3)c3c2CCO3)cn1	16.5%[44.1 µM]
CCn1ncc(-c2nc3cc(S(=O)(=O)N4CCCC4)ccc3n2C)c1C	-15.1%
CCC1=C(C(=O)OC)C(c2ccccc2)N2C(CC(=O)NCCCN3CCCC3=O)=CSC2=N1 (centres undefined)	i
SMILES	Pf Dd2 inh
O=C(NCC1CC1)[C@H]1CN(Cc2ccccc2)C[C@H]1C(=O)O	i
Cc1cn2nc(C(=O)Nc3ccc4c(c3)OCCO4)cc2c(N2CCSCC2)n1	i
CC(C)NC(=O)C[C@@H]1c2nc(NC(=O)N3CCOCC3)sc2C[C@@H]2[C@](C)(CO)[C@H](O)CC[C@]21C	-16.3%
CC(C)(C)OC(=O)N1CCC(c2c(C(=O)NCCN3CCC(Cc4ccccc4)CC3)cnn2-c2ccc(F)cc2)CC1	1.58µM*
Cc1ccccc1Oc1c(CCC(=O)N2CCSCC2)c(C)nn1-c1ccc(F)cc1	i
Cc1ccc2[nH]c(CN3CC[C@H]4NCCC[C@]4(CO)C3)cc(=O)c2c1	-30.0%
Cc1cccc(OCc2ccc(-c3nc(C#N)c(NCc4cccnc4)o3)o2)c1	7.94µM*
O=[S+]1([O-])NC2(CCCN(Cc3ccc(C(F)(F)F)cc3)C2)COc2ccccc21 (centres undefined)	0.4%
CCc1ccccc1NC(=O)Cn1cccc1-c1nc(-c2ccccc2)no1	2.82µM*
O=C1c2cnc(-c3ccc(F)cc3)nc2OCCN1Cc1ccc(F)cc1F	i
CC(C)CN1CCNC(=O)C1CC(=O)O (centres undefined)	1.2%
Cc1ccc(C(=O)Nc2ccc3c(N4CCCCC4)ncnc3c2)cc1F	6.31µM*
O=S(=O)(c1ccc2nc(Nc3cccc(F)c3)ccc2c1)N1CCCC1	-15.3%
COc1cccc(OCc2nc3ccccc3n2CCOc2ccccc2)c1	-0.7%
CCOc1ccc(NC(=O)CC2C(=O)N(c3ccccc3)C(=O)N2C2CCCC2)cc1 (centres undefined)	-10.2%
CC(C)c1cccc(-c2cc(NCc3ccccn3)nc3[nH]ccc23)n1	8.91µM*
Cc1ccc(C)c(NC(=O)N2C[C@H](c3nc(-c4ccncc4)no3)[C@@H](C)C2)c1	-17.6%
O=C(Cn1nc2n(c1=O)CCCCC2)Nc1ccccc1	11.8%
COC(=O)CCNC(=O)C1CN(S(=O)(=O)c2cccnc2)CC12CCCCC2 (centres undefined)	-10.1%
COCCN1C(=O)CS(=O)(=O)C12CCN(C(=O)CCc1ccccc1OC)CC2	i
O=C1CC(c2ccccc2)N(C(=O)Nc2ccccc2F)CCCCCN1 (centres undefined)	i
COc1ccc(-c2noc(-c3cccn3CC(=O)Nc3ccc(N(C)C)cc3)n2)cc1F	0.1%
CC1(c2noc(C3(C)CCOCC3)n2)CCNCC1	i
COc1cccc(-c2cc3c(=O)n(CCNC(=O)c4ccccc4OC)ccn3n2)c1	i
